In all, about 48,000 compounds went through this assay and about 13,000 (27%) showed an effect of 50% or more. The list shows a part of the results.
The compounds below were run on Wolbachia pipientis (assay: Anti-Wolbachia Cell-Based Screen). Settings: 5 µM.
Format: functional
Design: scale not given: in the data most compounds retested in dose-response had high values

| Structure (SMILES) | Percent Effect [%] |
| --- | --- |
| O=C(c1ccnc(N2CCOC(C(F)(F)F)C2)c1)N1CCCC1 (centres undefined) | 104.2 |
| CNC(=O)c1nc(CN2CCOC(Cc3ccc(F)cc3)C2)no1 (centres undefined) | -1.093 |
| CN(C)c1nccc(CNC(=O)NC(C)(C)C)n1 | -4.369 |
| Cc1csc2c(C3CCCN(C(=O)CCn4cncn4)C3)nc(C)n12 (centres undefined) | 98.48 |
| Cc1cc(N(C)C)nc(N2CCn3c(C)nnc3C2)n1 | -0.4749 |
| c1cc2c(cc1-c1noc3c1CN(C1CCSCC1)CC3)OCO2 | -0.3794 |
| CC(C)Cc1cc(C(=O)N2CCC[C@H]2C(=O)N2CCOCC2)on1 | -13.85 |
| COc1ccc(OC)c(NC(=O)CSc2ccc3nncn3n2)c1 | 92.9 |
| CC(=O)Nc1cc(CN(C)C)ccc1C | -5.311 |
| COc1ccc(OCCN(C)C(=O)NC(C)c2nncn2C)cc1 (centres undefined) | 5.358 |
| Cc1cc(C2CCCN2C(=O)CN2CC3(CCNCC3)OC2=O)on1 (centres undefined) | 8.935 |
| CC(C)N(C)Cc1n[nH]c2c1CCN(C(=O)c1ccc[nH]1)C2.O=C(O)C(F)(F)F | 99.94 |
| CCn1cc(C(=O)NCC(C)(CC)N2CCOCC2)c2ccccc21 (centres undefined) | 6.626 |
| Cc1ccccc1OC1CCN(C(=O)CNC(=O)N(C)C)CC1 | 13.16 |
| CCN(Cc1ccncc1)C(=O)c1cn(CCC2CCCCC2)nn1 | 4.586 |
| CCC(=O)NCCc1cc(N2CCN(C(C)=O)CC2)nc(C2CC2)n1 | -11.66 |
| O=C(CCn1ccc(=O)[nH]c1=O)N1CCC(OCc2cccnc2)CC1 | 17.72 |
| COc1ccc(CN2CCc3ncnc(C4CC4)c3CC2)cc1.O=C(O)C(F)(F)F | 110.6 |
| NC(=O)CN1C(=O)CO[C@H]2CN(Cc3ccc(Cl)cc3)C[C@H]21 | -3.813 |
| Cc1nc(CN2Cc3cn(C)nc3C(COCC3CC3)C2)cs1 (centres undefined) | -15.47 |
| CN(Cc1cccnc1)CC1CN(C(=O)C2CC2)Cc2nccn2C1.O=C(O)C(F)(F)F.O=C(O)C(F)(F)F (centres undefined) | -3.173 |
| COCc1csc(NC(=O)N2CCC(Cc3cnn(C)c3)C2)n1 (centres undefined) | 102.3 |
| N#Cc1ccc(N2CCC3(CC2)COCCN3Cc2cccnc2)cc1.O=C(O)C(F)(F)F | -19.62 |
| Cc1ccc(N2CCCC3(CCN(C(=O)c4sccc4C)C3)C2)nn1 (centres undefined) | -21.87 |
| Cc1ccc(-n2cnc(Cl)c2CO)cc1 | 81.89 |
| CN(C)C(=O)CC1CC2(CCN(c3ncccn3)CC2)c2ccccc21.O=C(O)C(F)(F)F (centres undefined) | 8.977 |
| Cc1ccc2c(n1)N(Cc1csc(C)n1)CCN(C1CCOC1)C2.O=C(O)C(F)(F)F.O=C(O)C(F)(F)F (centres undefined) | 9.97 |
| CCCc1nc(CN2CCCC(Cn3cncn3)C2)no1 (centres undefined) | 15.71 |
| COc1ccc(F)c(CN2CCCC(O)(CNC3CCCCC3)C2=O)c1 (centres undefined) | -6.817 |
